# Results: the supplement of paper PMC10037445
# The full ranking holds about 2,900 compounds; the median of “NF-kB SEAP reporter activity, fold change vs agonist alone” is about 0.99, and the highest 2% start at about 2.6. What follows is part of a selection rich in the highest values, with near analogues and random picks from the rest.
# What was measured:
# [1] = system: RAW-Dual; test: NF-kB SEAP reporter activity, fold change vs agonist alone; cytotoxicity flag (confluency mask): not cytotoxic; higher = enhanced NF-kB activity
# Outline: (§1)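 Library stock was pin-tooled at 50 nL into 384-well plates of RAW-Dual macrophages (50,000 cells/well, DMEM), followed 1 h later by a PRR agonist, and the cells were kept at 37 °C, 5% CO2. Supernatant collected after 20 hours was read for IRF by QuantiLuc luminescence and for NF-κB by QuantiBlue absorbance at 620 nm. Reporter activity is fold change over agonist-alone wells, and a well counted as cytotoxic when its IncuCyte confluency was below 70% of agonist controls in both mask sets.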
# [2] = system: RAW-Dual; test: NF-kB SEAP reporter activity, fold change vs agonist alone; higher = enhanced NF-kB activity; settings: library stock concentration (final ~1000-fold dilution): 10 mM
# Outline: as §1
# [3] = system: RAW-Dual; test: NF-kB SEAP reporter activity, fold change vs agonist alone; cytotoxicity flag (confluency mask): cytotoxic (confluency <70% of control); higher = enhanced NF-kB activity
# Outline: as §1
# [4] = agonist: ODN 1826 (TLR9) 0.5 ug/mL
# [5] = agonist: Pam2CSK4 (TLR2/6) 0.1 ug/mL
# [6] = agonist: Pam3CSK4 (TLR2/1) 0.1 ug/mL
# [7] = cytotoxicity flag (confluency mask): not cytotoxic, agonist: Imiquimod (TLR7) […]
# [8] = cytotoxicity flag (confluency mask): not cytotoxic, agonist: MPLA (TLR4) […]
smiles,measurement,setting,value
O=C1c2c(O)cc(O)cc2OC(c2cc(O)c(O)c(O)c2)C1O (stereo not given) (library stock concentration (final ~1000-fold dilution): 10 mM),NF-kB SEAP reporter activity,[1]; agonist: LPS (TLR4) 0.1 ug/mL,0.954
same,NF-kB SEAP reporter activity,[1]; [4],1.02
same,NF-kB SEAP reporter activity,[1]; [5],0.798
same,NF-kB SEAP reporter activity,[1]; [6],0.657
O=C1c2c(O)cc(O)cc2OC(c2cc(O)c(O)c(O)c2)C1O (stereo not given),NF-kB SEAP reporter activity,[2]; [7],0.946
same,NF-kB SEAP reporter activity,[2]; [8],1.07
CC(C)(C)NC(=O)c1cncn1C1CCN(c2ccc(-c3nnc(C(F)(F)F)o3)cn2)CC1 (library stock concentration (final ~1000-fold dilution): 10 mM),NF-kB SEAP reporter activity,[1]; agonist: LPS (TLR4) 0.1 ug/mL,6.27
same,NF-kB SEAP reporter activity,[1]; [4],3.15
same,NF-kB SEAP reporter activity,[1]; [5],1.66
same,NF-kB SEAP reporter activity,[1]; [6],2.84
CC(C)(C)NC(=O)c1cncn1C1CCN(c2ccc(-c3nnc(C(F)(F)F)o3)cn2)CC1,NF-kB SEAP reporter activity,[2]; [7],1.87
same,NF-kB SEAP reporter activity,[2]; [8],2.37
CC1(C)CCC2(C(=O)O)CCC3(C)C(=CCC4C5(C)CCC(=O)C(C)(C)C5CCC43C)C2C1 (stereo not given) (library stock concentration (final ~1000-fold dilution): 10 mM),NF-kB SEAP reporter activity,[1]; agonist: LPS (TLR4) 0.1 ug/mL,0.91
same,NF-kB SEAP reporter activity,[1]; [4],0.824
same,NF-kB SEAP reporter activity,[1]; [5],0.664
same,NF-kB SEAP reporter activity,[1]; [6],0.842
CC1(C)CCC2(C(=O)O)CCC3(C)C(=CCC4C5(C)CCC(=O)C(C)(C)C5CCC43C)C2C1 (stereo not given),NF-kB SEAP reporter activity,[2]; [7],0.8
same,NF-kB SEAP reporter activity,[2]; [8],1.27
CC(=O)N1c2ccc(-c3ccc(C(=O)O)cc3)cc2C(Nc2ccc(Cl)cc2)CC1C (stereo not given) (library stock concentration (final ~1000-fold dilution): 10 mM),NF-kB SEAP reporter activity,[1]; agonist: LPS (TLR4) 0.1 ug/mL,4.2
same,NF-kB SEAP reporter activity,[1]; [4],2.49
same,NF-kB SEAP reporter activity,[1]; [5],1.06
same,NF-kB SEAP reporter activity,[1]; [6],1.85
CC(=O)N1c2ccc(-c3ccc(C(=O)O)cc3)cc2C(Nc2ccc(Cl)cc2)CC1C (stereo not given),NF-kB SEAP reporter activity,[2]; [7],1.56
same,NF-kB SEAP reporter activity,[2]; [8],2.37
CC(=O)OC12COC1CC(O)C1(C)C(=O)C(O)C3=C(C)C(OC(=O)C(O)C(NC(=O)OC(C)(C)C)c4ccccc4)CC(O)(C(OC(=O)c4ccccc4)C21)C3(C)C.O.O.O (stereo not given) (library stock concentration (final ~1000-fold dilution): 10 mM),NF-kB SEAP reporter activity,[1]; agonist: LPS (TLR4) 0.1 ug/mL,1.26
same,NF-kB SEAP reporter activity,[1]; [4],0.91
same,NF-kB SEAP reporter activity,[1]; [5],0.697
same,NF-kB SEAP reporter activity,[1]; [6],0.713
CC(=O)OC12COC1CC(O)C1(C)C(=O)C(O)C3=C(C)C(OC(=O)C(O)C(NC(=O)OC(C)(C)C)c4ccccc4)CC(O)(C(OC(=O)c4ccccc4)C21)C3(C)C.O.O.O (stereo not given),NF-kB SEAP reporter activity,[2]; [7],1.07
same,NF-kB SEAP reporter activity,[2]; [8],1.23
CC1OC(OC2C(O)C(OCCc3ccc(O)c(O)c3)OC(CO)C2OC(=O)/C=C/c2ccc(O)c(O)c2)C(O)C(O)C1O (stereo not given) (library stock concentration (final ~1000-fold dilution): 10 mM),NF-kB SEAP reporter activity,[1]; agonist: LPS (TLR4) 0.1 ug/mL,1.21
same,NF-kB SEAP reporter activity,[1]; [4],1.05
same,NF-kB SEAP reporter activity,[1]; [5],1.03
same,NF-kB SEAP reporter activity,[1]; [6],1.11
CC1OC(OC2C(O)C(OCCc3ccc(O)c(O)c3)OC(CO)C2OC(=O)/C=C/c2ccc(O)c(O)c2)C(O)C(O)C1O (stereo not given),NF-kB SEAP reporter activity,[2]; [8],1.02
CN1CCCN=C1/C=C/c1cccc(O)c1.O=C(O)c1cc2ccccc2c(Cc2c(O)c(C(=O)O)cc3ccccc23)c1O (library stock concentration (final ~1000-fold dilution): 10 mM),NF-kB SEAP reporter activity,[1]; agonist: LPS (TLR4) 0.1 ug/mL,0.973
same,NF-kB SEAP reporter activity,[1]; [4],0.993
same,NF-kB SEAP reporter activity,[1]; [5],1.01
same,NF-kB SEAP reporter activity,[1]; [6],0.594
CN1CCCN=C1/C=C/c1cccc(O)c1.O=C(O)c1cc2ccccc2c(Cc2c(O)c(C(=O)O)cc3ccccc23)c1O,NF-kB SEAP reporter activity,[2]; [7],0.944
same,NF-kB SEAP reporter activity,[2]; [8],1.12
CC(C)N1CCN(Cc2cnc(-c3cc(-c4cccc5[nH]ccc45)cc4[nH]ncc34)o2)CC1 (library stock concentration (final ~1000-fold dilution): 10 mM),NF-kB SEAP reporter activity,[1]; agonist: LPS (TLR4) 0.1 ug/mL,4.66
same,NF-kB SEAP reporter activity,[1]; [4],0.196
same,NF-kB SEAP reporter activity,[1]; [5],0.982
same,NF-kB SEAP reporter activity,[1]; [6],1.86
CC(C)N1CCN(Cc2cnc(-c3cc(-c4cccc5[nH]ccc45)cc4[nH]ncc34)o2)CC1,NF-kB SEAP reporter activity,[2]; [7],0.519
same,NF-kB SEAP reporter activity,[2]; [8],1.83
C[N+]1(C)CCC[C@H]1C(=O)O,NF-kB SEAP reporter activity,[2]; [7],0.952
same,NF-kB SEAP reporter activity,[2]; [8],0.985
C[N+]1(C)CCC[C@H]1C(=O)O (library stock concentration (final ~1000-fold dilution): 10 mM),NF-kB SEAP reporter activity,[1]; agonist: LPS (TLR4) 0.1 ug/mL,1.08
same,NF-kB SEAP reporter activity,[1]; [4],1.08
same,NF-kB SEAP reporter activity,[1]; [5],1.16
same,NF-kB SEAP reporter activity,[1]; [6],1.08
CCCC(NC(=O)/C(C#N)=C/c1cccc(Br)n1)c1ccccc1 (stereo not given),NF-kB SEAP reporter activity,[2]; [7],0.971
same,NF-kB SEAP reporter activity,[2]; [8],0.962
CCCC(NC(=O)/C(C#N)=C/c1cccc(Br)n1)c1ccccc1 (stereo not given) (library stock concentration (final ~1000-fold dilution): 10 mM),NF-kB SEAP reporter activity,[1]; agonist: LPS (TLR4) 0.1 ug/mL,0.416
same,NF-kB SEAP reporter activity,[1]; [4],0.925
same,NF-kB SEAP reporter activity,[1]; [5],0.387
same,NF-kB SEAP reporter activity,[1]; [6],0.838
Cc1[nH]c2ccccc2c1C1=C(NCCc2ccc(F)cc2)C(=O)N(C)C1=O (library stock concentration (final ~1000-fold dilution): 10 mM),NF-kB SEAP reporter activity,[1]; agonist: LPS (TLR4) 0.1 ug/mL,1.23
same,NF-kB SEAP reporter activity,[1]; [4],0.588
same,NF-kB SEAP reporter activity,[1]; [5],0.531
same,NF-kB SEAP reporter activity,[1]; [6],0.337
Cc1[nH]c2ccccc2c1CCNCc1ccc(/C=C/C(=O)NO)cc1 (library stock concentration (final ~1000-fold dilution): 10 mM),NF-kB SEAP reporter activity,[3]; agonist: LPS (TLR4) 0.1 ug/mL,4.6
same,NF-kB SEAP reporter activity,[3]; [4],0.219
same,NF-kB SEAP reporter activity,[3]; [5],0.886
same,NF-kB SEAP reporter activity,[3]; [6],1.47
Cc1[nH]c2ccccc2c1CCNC(=O)c1cccs1 (library stock concentration (final ~1000-fold dilution): 10 mM),NF-kB SEAP reporter activity,[1]; agonist: LPS (TLR4) 0.1 ug/mL,1
same,NF-kB SEAP reporter activity,[1]; [4],1.06
same,NF-kB SEAP reporter activity,[1]; [5],1.12
same,NF-kB SEAP reporter activity,[1]; [6],0.991
Cc1[nH]c2ccccc2c1C1=C(NCCc2ccc(F)cc2)C(=O)N(C)C1=O,NF-kB SEAP reporter activity,[2]; [7],1.01
same,NF-kB SEAP reporter activity,[2]; [8],1.28
Cc1[nH]c2ccccc2c1CCNCc1ccc(/C=C/C(=O)NO)cc1,NF-kB SEAP reporter activity,"[2]; cytotoxicity flag (confluency mask): cytotoxic (confluency <70% of control), agonist: Imiquimod (TLR7) […]",2.51
same,NF-kB SEAP reporter activity,"[2]; cytotoxicity flag (confluency mask): cytotoxic (confluency <70% of control), agonist: MPLA (TLR4) […]",2.63
Cc1[nH]c2ccccc2c1CCNC(=O)c1cccs1,NF-kB SEAP reporter activity,[2]; [7],1.06
same,NF-kB SEAP reporter activity,[2]; [8],1.11
O=c1oc2cc(O)ccc2c2ccc(O)cc12,NF-kB SEAP reporter activity,[2]; [7],1.26
same,NF-kB SEAP reporter activity,[2]; [8],1.58
O=c1oc2cc(O)ccc2c2ccc(O)cc12 (library stock concentration (final ~1000-fold dilution): 10 mM),NF-kB SEAP reporter activity,[1]; agonist: LPS (TLR4) 0.1 ug/mL,1.08
same,NF-kB SEAP reporter activity,[1]; [4],0.575
same,NF-kB SEAP reporter activity,[1]; [5],0.257
same,NF-kB SEAP reporter activity,[1]; [6],0.455
CNC(=O)c1ccc(-c2cnc3cnc(-c4ccccc4)cn23)cc1 (library stock concentration (final ~1000-fold dilution): 10 mM),NF-kB SEAP reporter activity,[1]; agonist: LPS (TLR4) 0.1 ug/mL,1.54
same,NF-kB SEAP reporter activity,[1]; [4],0.763
same,NF-kB SEAP reporter activity,[1]; [5],1.22
same,NF-kB SEAP reporter activity,[1]; [6],2.3
CNC(=O)c1ccc(-c2cnc3cnc(-c4ccccc4)cn23)cc1,NF-kB SEAP reporter activity,[2]; [7],1.1
same,NF-kB SEAP reporter activity,[2]; [8],1.37
CC12CCC3c4ccc(O)cc4CC(CCCCCCCCCS(=O)CCCC(F)(F)C(F)(F)F)C3C1CCC2O (stereo not given),NF-kB SEAP reporter activity,[2]; [7],0.89
same,NF-kB SEAP reporter activity,[2]; [8],0.904
CC12CCC3c4ccc(O)cc4CC(CCCCCCCCCS(=O)CCCC(F)(F)C(F)(F)F)C3C1CCC2O (stereo not given) (library stock concentration (final ~1000-fold dilution): 10 mM),NF-kB SEAP reporter activity,[1]; agonist: LPS (TLR4) 0.1 ug/mL,0.714
same,NF-kB SEAP reporter activity,[1]; [4],0.721
same,NF-kB SEAP reporter activity,[1]; [5],0.634
same,NF-kB SEAP reporter activity,[1]; [6],0.864
